In PubChem BioAssay AID504523 (Broad Institute, 2011) one finds inhibition data, which are given here for 73 compounds.

Values joined by “and” are separate entries in the source; they are usually repeats but may differ in a detail not shown here. Equal values may be shown once. About 490 (0.14%) of roughly 340,000 compounds were called active. Rule as the data show it: active = inhibition above about 12%; inconclusive = no clear call, values can overlap the other calls; inactive = below about 7.3%. Many of the other results were omitted from the sample, so actives are more common in it than they were. A structure can be active in one record and inactive in another.

Kelch-like ECH-associated protein 1 (Homo sapiens), sequence (Q14145 whole entry, looked up, the tested form may be a part): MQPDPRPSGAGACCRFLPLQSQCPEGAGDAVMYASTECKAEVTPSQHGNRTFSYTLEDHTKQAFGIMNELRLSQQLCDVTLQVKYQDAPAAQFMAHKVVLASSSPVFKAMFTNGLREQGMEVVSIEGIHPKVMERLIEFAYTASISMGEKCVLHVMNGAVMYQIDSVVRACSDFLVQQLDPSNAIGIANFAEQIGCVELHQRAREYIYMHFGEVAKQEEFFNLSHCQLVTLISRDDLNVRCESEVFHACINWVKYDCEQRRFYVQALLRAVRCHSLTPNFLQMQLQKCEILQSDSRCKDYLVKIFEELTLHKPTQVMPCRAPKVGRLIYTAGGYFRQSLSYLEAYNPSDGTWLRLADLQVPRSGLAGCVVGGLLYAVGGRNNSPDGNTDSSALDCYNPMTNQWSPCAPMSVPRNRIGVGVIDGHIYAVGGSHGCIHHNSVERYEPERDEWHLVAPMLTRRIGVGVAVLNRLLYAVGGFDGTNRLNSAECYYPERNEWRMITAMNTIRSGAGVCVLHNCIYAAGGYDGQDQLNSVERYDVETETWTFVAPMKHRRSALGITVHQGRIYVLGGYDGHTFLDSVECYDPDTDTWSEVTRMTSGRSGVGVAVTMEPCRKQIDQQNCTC

This assay addresses Kelch-like ECH-associated protein 1 (Homo sapiens) (UniProt Q14145). Put plainly: disruptors of Keap1 binding to Nrf2 – biochemical, fluorescence polarization, single point, primary screen (AID 504523).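 Also: human Keap1 Kelch domain with fluorescein labeled Nrf2 9mer peptide probe; 0% = neutral control wells and 100% = peptide positive control.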 Particulars: Keap1 Kelch-Nrf2 peptide fluorescence polarization, 1536-well; at 9.4 µM; stronger effect = higher value. Background: Fluorescence polarisation rises when a labelled molecule tumbles more slowly, as on binding a larger partner.
Regarding `COc1ccc(C(C(=O)NC(C)(C)C)N(Cc2ccc(F)cc2)C(=O)CCC(=O)Nc2cc(C)on2)cc1` (stereo not drawn), the inhibition was 6.66% (inactive).
Next, `Cc1ccc(NC(=O)CSc2sc3c(O)cc(=O)[nH]c3c2C#N)cc1C`: -7.74% (inactive).
On to `Cc1cc(C(=O)NCCc2ccc(Cl)cc2)n(-c2ccccc2)n1`, for which the inhibition was -8.41% (inactive).
On to `O=C(C[n+]1cc(Br)cc2ccccc21)c1ccc(F)cc1`, for which the inhibition is -7.79% (inactive).
On to `CC[C@H]1OC(=O)[C@H](C)[C@@H](O[C@H]2C[C@@](C)(OC)[C@@H](O)[C@H](C)O2)[C@H](C)[C@@H](O[C@@H]2O[C@H](C)C[C@H](N(C)C)[C@H]2O)[C@](C)(O)C[C@@H](C)[C@@H]2N[C@@H](COCCOC)O[C@H]([C@H]2C)[C@]1(C)O`, for which the inhibition is 1.21% (inactive).
To `O=S(=O)(c1cccs1)N1CCN(CCOc2ccccc2)CC1` belongs -5.25% (inactive); to `CCCCCNC(=O)C1c2ccccc2Oc2ccccc21`, -1.43% (inactive); to `Cc1ccc(CC2CC(=O)N(c3nc(C)cc(C)n3)C2=O)cc1` (stereo not drawn), 1.11% (inactive).
In the case of `C/C(=N/NC(=S)Nc1ccccc1)c1ccc2c(c1)OCO2`, the inhibition is -4.81% (inactive).
In the case of `COc1ccc(CCNC(=O)COC(=O)Cc2cccc(F)c2)cc1`, the inhibition is -1.56% (inactive).
As to `COc1cc(NS(=O)(=O)c2ccc(NC(=O)CN3C(=O)c4ccccc4C3=O)cc2)ncn1`, the inhibition was -2.44% (inactive).
To `O=C(c1c(F)cccc1Cl)N1CCN(S(=O)(=O)c2ccc3c(c2)OCCCO3)CC1` belongs -0.841% (inactive); to `O=C(NCCOCc1ccc(Cl)cc1)c1ncn[nH]1`, 18.3% (active).
Next, `CCCN(CCC)C(=O)C1c2ccccc2Oc2ccccc21`: 56.3% (active); `Cn1c(CCNS(=O)(=O)c2ccc(F)cc2)nnc1SCc1cccnc1`: -1.02% (inactive).
Next, `Cc1cc(=O)oc(C)c1C(=O)NC1CC(C)(C)NC(C)(C)C1`: -0.963% (inactive); `COc1ccccc1CCNC(=O)CN1C(=O)NC2(CCCC2)C1=O`: -5.6% (inactive); `CCN(CC)Cc1c(C(=O)N/N=C/c2cccc(OCc3ccc(F)cc3)c2)nnn1-c1nonc1N`: 2.94% (inactive).
`CCCc1nnc(NC(=O)CCC(=O)NC2CC2)s1`: the inhibition is -3.82% (inactive).
On to `S=c1nc2ccccc2c2nc(-c3cccnc3)[nH]n12`, for which the inhibition is -0.541% (inactive).
As for `CN(CCOc1ccc(CC2SC(=O)NC2=O)cc1)c1ccccn1` (stereo not drawn), the inhibition is 44.6% (active) and -1.69% (inactive).
To `Cc1ccc(F)cc1NC(=O)N1CCCN(c2ccc(C(F)(F)F)cn2)CC1` belongs -5.94% (inactive).
As for `Cc1nn(C)c(C)c1Sc1ccccc1N`, the inhibition was -2.63% (inactive).
For the compound `COc1ccc(CCn2c(NN=C3CCCC3)nc3c2c(=O)[nH]c(=O)n3C)cc1`, the inhibition is 1.25% (inactive).
To `O=C(Nc1ccccn1)C1CCN(S(=O)(=O)c2ccc3c(c2)OCCO3)CC1` belongs 24.3% (active); to `S=C(Nc1cccnc1)Nc1ccccn1`, 0.955% (inactive); to `CCOc1cc(C2C(C(=O)OC(C)C)=C(C)NC3=C2C(=O)CCC3)cc([N+](=O)[O-])c1O` (stereo not drawn), -4.98% (inactive).
To `COc1ccc(N2C(=O)C(O)C2c2ccc(C)cc2)cc1` (stereo not drawn) belongs -3.41% (inactive).
Next, `Cc1noc(C)c1COC(=O)Cn1c(C)nc2ccccc21`: 1.41% (inactive).
With `CCOC(=O)N1CCN(C(=O)COC(=O)c2cccc(S(C)(=O)=O)c2)CC1`, the inhibition is 1.11% (inactive).
To `CCOC(=O)c1c(NC(=O)CSc2nnc(CNc3ccc(C)cc3C)o2)sc(C)c1C` belongs 3.69% (inactive); to `O=C(NCCS(=O)(=O)NCc1ccc(Cl)cc1)c1ccccc1`, -4.29% (inactive); to `Cn1c(=O)c2c(SCC(=O)N3CCOCC3)nc(C3CC3)nc2n(C)c1=O`, -7.01% (inactive).
Regarding `O=C1CC(c2ccccc2)C(c2ccccc2)=NN1` (stereo not drawn), the inhibition was -8.87% (inactive).
To `CCCc1cc(-c2n[nH]c(=S)n2Cc2ccccc2)cs1` belongs -5.54% (inactive).
Next, `Cc1ccc(Nc2nc(CSc3nnc(-c4ccncc4)n3-c3ccccc3C)cs2)cc1`: -6.12% (inactive); `c1ccc(CN=C2Nc3ccccc3CS2)nc1`: -0.423% (inactive).
Take `COc1ccc(NS(=O)(=O)c2cc(NC(=O)CC(=O)c3ccc([N+](=O)[O-])cc3)ccc2C)cc1`: the inhibition is -4.68% (inactive).
Take `CCOC(=O)C1(Cc2ccccc2C)CCCN(S(C)(=O)=O)C1` (stereo not drawn): the inhibition is -4.08% (inactive).
Next, `Cc1cccc(NS(=O)(=O)c2ccc(C)c(C(=O)NCC(c3ccccc3)N(C)C)c2)c1` (stereo not drawn): 46.2% (active).
To `Cc1ccc(Nc2cc(C)nc3c(C)ccc([N+](=O)[O-])c23)cc1` belongs -0.384% (inactive).
With `CN(CC(=O)Nc1ccc(C(N)=O)cc1)S(=O)(=O)c1ccc2c(c1)OCCO2`, the inhibition was -4.93% (inactive).
With `Cc1cc(C)nc(N2C(=O)CC(Cc3ccccc3)C2=O)n1` (stereo not drawn), the inhibition is 2.94% (inactive).
As for `CC1(C)CC(=O)C(C2=NC(C)(C)Cc3ccccc32)=C(O)C1`, the inhibition was -1.79% (inactive).
As for `O=C(C1=C[C@H](c2coc3ccccc3c2=O)C[C@H](OCc2ccc(CO)cc2)O1)N1CCN(Cc2ccccc2)CC1`, the inhibition was -4.23% (inactive).
With `O=C1Nc2ccc([N+](=O)[O-])cc2C1=Nc1cccc(CO)c1`, the inhibition was 2.07% (inactive).
To `CSCC[C@H](NC(=O)NCCc1ccc(F)cc1)C(=O)O` belongs 1.87% (inactive).
To `COc1ccc(C2/C=C\CN(S(=O)(=O)c3cccs3)CC(=O)N2Cc2ccc(F)cc2)cc1` (stereo not drawn) belongs -0.104% (inactive); to `Cc1ccnc(NC(=O)C2CCN(S(=O)(=O)c3c(C)c(C)cc(C)c3C)CC2)c1`, -1.09% (inactive).
`COc1ccc(C2NC(=O)C(=O)/C2=C(\O)c2ccc(Cl)cc2)cc1OC` (stereo not drawn): the inhibition is -0.168% (inactive).
For `O=C(NC(=O)N1CCSCC1)c1c(Cl)cccc1Cl`, the inhibition was -0.262% (inactive).
For the compound `Nc1ccccc1SC(C[N+](=O)[O-])c1ccccc1` (stereo not drawn), the inhibition was -4.52% (inactive).
As for `O=C(NNc1c2ccccc2nc2ccccc12)c1cc2ccccc2cc1O`, the inhibition is -0.162% (inactive).
To `COc1cccc(CN2CCNC(=O)C2CC(=O)N(C)CCc2ccccn2)c1` (stereo not drawn) belongs -0.18% (inactive).
As for `Cc1nc(CN(C)C(=O)CC2C(=O)NCCN2Cc2ccc(F)cc2)cs1` (stereo not drawn), the inhibition was -0.6% (inactive).
Next, `CC(C)(C)Nc1nc(-c2ccccn2)nc2ccccc12`: -3.56% (inactive); `Cc1ccc(CNC(=O)C2(C(F)(F)F)C/C(=C\Cc3ccccc3)CCCO2)o1` (stereo not drawn): -4.24% (inactive).
Next, `CCOC(=O)c1nn(-c2cccc(C)c2)cc1C(=O)c1ccccc1`: 3.24% (inactive).
In the case of `COc1ccc(S(=O)(=O)n2nc(C)c(S(=O)(=O)N3CCOCC3)c2C)cc1`, the inhibition is -1.09% (inactive).
Next, `CCC(C)(C)c1ccc(Oc2ccc(NC(=O)COC(=O)C3=COCCO3)cc2)cc1`: 1.96% (inactive).
To `COc1ccc(CNCCCO)cc1OC` belongs -3.09% (inactive); to `COC(=O)c1ccc(COC(=O)c2c(C)nn(Cc3ccccc3Cl)c2Cl)o1`, 5.7% (inactive).
With `Cc1nc(SCC(=O)NC2CCCCC2C)c(C#N)c(C)c1C` (stereo not drawn), the inhibition was -1.86% (inactive).
To `COCCN(C(=O)C(C)N1C(=O)c2ccccc2C1=O)c1c(N)n(CC(C)C)c(=O)[nH]c1=O` (stereo not drawn) belongs -8.05% (inactive); to `CCN(CC)CCN1C(=O)C2C(C(=O)Nc3ccc(Br)cc3)C3C=CC2(O3)C1C(=O)NC1CCCCC1` (stereo not drawn), -0.939% (inactive).
Turning to `CC1(C)CC(=O)C(N=Nc2ccc(S(=O)(=O)N3CCCCCC3)cc2)=C(O)C1`, the inhibition was 5.03% (inactive).
To `COc1cc(OC)cc(C(=O)NCCCn2ccnc2)c1` belongs -6.37% (inactive); to `O=C(Nc1cccc(S(=O)(=O)N2CCOCC2)c1)C12CC3CC(CC(C3)C1)C2`, 1.77% (inactive).
To `COC(=O)C1=C(C)NC2=C(C(=O)c3ccccc32)C1c1ccc(-c2ccc(C(=O)O)cc2)o1` (stereo not drawn) belongs -21.3% (inactive).
Next, `COc1cc(/C=N/N=C(\N)c2nonc2N)cc(OC)c1OC`: 1.13% (inactive); `COc1ccc(OC)c(S(=O)(=O)Nc2ccccc2F)c1`: -3.36% (inactive); `O=C1CC(Cc2ccccc2)C(=O)N1c1ccc(Cl)cn1` (stereo not drawn): -0.813% (inactive).
For `CN1CCOC1c1ccc(C2OCCN2C)cc1` (stereo not drawn), the inhibition was 1.77% (inactive).

As a reminder, the inhibition is the change of the read-out against control, counted positive when it falls.
